# Measurements: PubChem BioAssay (NCATS)
# Results filed as inconclusive are left out. The source made the active and inactive calls. Unless noted, the call rests on the fitted dose curve; in most records, active means well fitted curve in the direction sought with a large enough effect; inconclusive means small, poorly fitted or top-dose-only effect, or another doubt; inactive means no such curve, though single readings can be large; an effect the other way counts as inactive or inconclusive.
# Assays:
# [1] = target: Lysosomal acid glucosylceramidase (Homo sapiens) (UniProt P04062); assay: Glucocerebrosidase-p2 (AID 348; in the data active means potency below about 10 µM; further: potency means the concentration at half of the fitted maximal effect); conditions: purified GBA, blue fluorogenic substrate, 40 min
# Method in brief: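 Compounds titrated from 0.6 nM upwards against 0.2 nM enzyme in pH 5.9 citric acid/KH2PO4, taurocholate, tween-20; blue fluorogenic substrate 80 uM, 40 min room temperature, stopped and read Ex 365/Em 440 for AC50.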
# [2] = AP1 Signaling Pathway (AID 357; active means well fitted curve in either direction with a large enough effect, not every such curve was filed as active;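 further: ME-180 reporter cells stimulated with EGF at its EC50 level; on the % scale 0 is the no-effect control and ±100 the full control effect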); conditions: ME-180 AP-1-bla reporter, EGF-induced, beta-lactamase ratio, 5 h; at 7.69 µM (top of the series) unless noted
# Method in brief: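 In this screen, ME-180 cells in Opti-MEM with 0.5% dialyzed FBS received EC50 EGF and compound titrations for 5 h. AP-1 reporter beta-lactamase was detected via CCF4 ratio, giving AC50 for positive and negative modulators.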
# [3] = target: Cytochrome P450 1A2 (Homo sapiens) (UniProt P05177); assay: p450-cyp1a2 (AID 410; calls by dose curve; further: potency means the concentration at half of the fitted maximal effect); conditions: recombinant CYP1A2, luciferin-ME demethylation, luminescence; series mostly up to 57 µM
# Cytochrome P450 1A2 (Homo sapiens), sequence (P05177 whole entry, looked up): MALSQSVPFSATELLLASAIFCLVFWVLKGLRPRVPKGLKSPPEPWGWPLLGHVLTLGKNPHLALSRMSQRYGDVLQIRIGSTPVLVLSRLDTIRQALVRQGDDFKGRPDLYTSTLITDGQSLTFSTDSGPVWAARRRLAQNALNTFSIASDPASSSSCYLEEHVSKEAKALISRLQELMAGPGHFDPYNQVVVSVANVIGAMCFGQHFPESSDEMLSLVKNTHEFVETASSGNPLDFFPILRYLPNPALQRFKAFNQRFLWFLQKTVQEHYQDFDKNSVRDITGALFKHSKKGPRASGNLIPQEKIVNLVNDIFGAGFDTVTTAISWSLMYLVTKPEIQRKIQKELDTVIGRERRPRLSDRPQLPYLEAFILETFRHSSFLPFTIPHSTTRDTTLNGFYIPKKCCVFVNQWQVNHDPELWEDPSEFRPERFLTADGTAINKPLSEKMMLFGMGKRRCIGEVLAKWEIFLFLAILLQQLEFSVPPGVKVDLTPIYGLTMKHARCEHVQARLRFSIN
# Method in brief: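 20nM CYP1A2 with 100uM Luciferin-ME (at Km) in 100mM KPO4; compound preincubated 10 min, NADPH regeneration added, 60 min at room temperature. Luciferin quantified by luminescence after detection reagent; normalized to 57 uM furafylline.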
# [4] = NFAT Signaling Pathway (AID 444; active means well fitted curve in either direction with a large enough effect, not every such curve was filed as active;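 further: carbachol stimulus at about its EC50 of 1 µM final; on the % scale 0 is the no-effect control and ±100 the full control effect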); conditions: Jurkat NFAT-bla M1, carbachol, beta-lactamase ratio, 5 h; at 7.69 µM (top of the series) unless noted
# Method in brief: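 Jurkat cells carrying an NFAT-driven β-lactamase reporter and co-transfected muscarinic M1 receptor were treated with compound plus carbachol (1 uM final, an EC50 level) for 5 h at 37 °C. CCF4 loading followed for 1 h at RT; 460/530 nm ratio gave %activity.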
# [5] = Stat Signaling Pathway (AID 446; active means well fitted curve in either direction with a large enough effect, not every such curve was filed as active;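 further: ME-180 cervical cancer cells given 40 pM IL-6 alongside compound; SIE-controlled beta-lactamase reporter measured as 460/530 nm FRET emission ratio; on the % scale 0 is the no-effect control and ±100 the full control effect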); conditions: ME-180 SIE beta-lactamase reporter, IL-6 stimulated, 5 h; at 7.69 µM (top of the series) unless noted
# Method in brief: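 Screening format detects activators and inhibitors alike: ME-180 SIE-bla cells stimulated at 40 pM IL-6 for 5 hrs with compound, then dual-emission beta-lactamase read at 405 nm excitation.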
# [6] = target: Glucocorticoid receptor (Homo sapiens) (UniProt P04150); assay: GR-GFP Redistribution (AID 450;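 active means compounds whose dose series gives a full or clear partial fitted curve of increased nuclear translocation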; further: potency means the concentration at half of the fitted maximal effect); conditions: U2OS GR-GFP nuclear translocation, laser cytometry, 2 h
# Glucocorticoid receptor (Homo sapiens), sequence (P04150 whole entry, looked up, the tested form may be a part): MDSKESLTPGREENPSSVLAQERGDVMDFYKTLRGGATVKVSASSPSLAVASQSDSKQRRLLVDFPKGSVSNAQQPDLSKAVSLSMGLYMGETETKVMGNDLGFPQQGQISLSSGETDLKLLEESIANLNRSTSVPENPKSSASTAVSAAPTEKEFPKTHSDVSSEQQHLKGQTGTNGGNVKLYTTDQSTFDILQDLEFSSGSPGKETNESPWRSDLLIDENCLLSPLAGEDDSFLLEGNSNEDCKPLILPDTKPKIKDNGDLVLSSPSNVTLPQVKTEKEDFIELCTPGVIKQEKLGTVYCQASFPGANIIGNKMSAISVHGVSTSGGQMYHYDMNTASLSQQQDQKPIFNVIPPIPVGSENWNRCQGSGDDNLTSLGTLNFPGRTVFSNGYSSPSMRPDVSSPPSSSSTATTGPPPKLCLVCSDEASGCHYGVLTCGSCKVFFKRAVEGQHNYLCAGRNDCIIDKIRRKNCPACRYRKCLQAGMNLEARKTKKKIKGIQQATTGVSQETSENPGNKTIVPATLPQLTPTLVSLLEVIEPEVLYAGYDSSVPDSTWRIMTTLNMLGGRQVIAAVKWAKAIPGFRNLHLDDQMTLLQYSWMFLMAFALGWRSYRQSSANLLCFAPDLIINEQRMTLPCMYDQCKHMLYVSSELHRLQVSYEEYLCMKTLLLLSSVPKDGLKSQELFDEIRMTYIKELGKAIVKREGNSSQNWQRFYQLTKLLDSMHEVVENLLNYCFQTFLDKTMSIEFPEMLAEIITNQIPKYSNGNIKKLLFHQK
# [7] = target: Glucocorticoid receptor (Homo sapiens) (UniProt P04150); assay: GR-EFC Redistribution (AID 451; calls by dose curve; further: potency means the concentration at half of the fitted maximal effect); conditions: CHO-K1 GR-EFC translocation, beta-gal luminescence, 2 h
# Method in brief: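 CHO-K1 cells stably expressing nuclear-localized β-gal enzyme acceptor and GR fused C-terminally to the enzyme donor fragment; ligand-driven nuclear translocation restores β-gal by complementation. Compounds titrated up to 46 uM final, 2 h at 37 °C; luminescence read.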
# [8] = target: Mitogen-activated protein kinase 10 (Mus musculus) (UniProt Q61831); assay: JNK3 AlphaScreen Assay (AID 530; active means well fitted curve in either direction with a large enough effect, not every such curve was filed as active;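 further: kinase came from lysate of stimulated human HepG2 cells; signal reports phosphorylation of biotinylated GST-cJun 1-79 at Ser73 with 10 µM ATP; on the % scale 0 is the no-effect control and ±100 the full control effect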); conditions: JNK3 lysate, c-Jun phosphorylation; series mostly up to 57.1 µM
# Method in brief: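 Inhibitors reduce antibody binding to phosphorylated biotin-cJun, lowering AlphaScreen luminescence. Lysates from HepG2 cells pre-activated by IL-1beta plus TNF-alpha supplied JNK3; compounds were titrated.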
# [9] = target: 3',5'-cyclic-AMP phosphodiesterase 4B (Homo sapiens) (UniProt Q07343); assay: qHTS Assay for Inhibitors of PDE-IV (AID 607; active means well fitted activation curve with a large enough effect in the main read-out, with a control signal flat, not every such curve was filed as active; further: % of control where 0% means no effect); conditions: HEK293 ACTOne CNG channel cells, membrane potential fluorescence; series mostly up to 22.9 µM
# Method in brief: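 The readout is membrane depolarisation from a cAMP-sensing CNG channel, detected with a potential dye at ex 535/em 590. Cells were HEK293-derived (endogenous PDE-IV) at 1000 cells/well, titrated up to 22.9 uM final.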
# [10] = target: Cytochrome P450 3A4 (Homo sapiens) (UniProt P08684); assay: qHTS Assay for Inhibitors and Substrates of Cytochrome P450 3A4 (AID 884); conditions: recombinant CYP3A4, Luciferin-PPXE luminescence; series mostly up to 57.1 µM; further: nearly all actives have a fitted effect of over 50% in size; further: potency means the concentration at half of the fitted maximal effect
# Cytochrome P450 3A4 (Homo sapiens), sequence (P08684 whole entry, looked up): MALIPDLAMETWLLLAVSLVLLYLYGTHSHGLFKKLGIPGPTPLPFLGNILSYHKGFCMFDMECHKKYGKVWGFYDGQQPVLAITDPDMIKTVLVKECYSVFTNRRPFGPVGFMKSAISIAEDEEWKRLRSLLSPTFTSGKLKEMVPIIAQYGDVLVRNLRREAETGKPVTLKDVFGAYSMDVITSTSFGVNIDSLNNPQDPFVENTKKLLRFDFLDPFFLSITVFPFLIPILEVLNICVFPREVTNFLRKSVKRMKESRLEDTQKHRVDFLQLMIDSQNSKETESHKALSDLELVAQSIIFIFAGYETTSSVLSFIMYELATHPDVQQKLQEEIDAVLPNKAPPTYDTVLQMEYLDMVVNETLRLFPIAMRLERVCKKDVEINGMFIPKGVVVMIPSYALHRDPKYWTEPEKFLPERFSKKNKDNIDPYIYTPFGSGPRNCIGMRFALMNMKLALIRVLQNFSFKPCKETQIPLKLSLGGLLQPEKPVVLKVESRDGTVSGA
# Method in brief: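 20 nM human CYP3A4 with 25 uM Luciferin-PPXE (at KM) in 200 mM KPO4, preincubated 10 min with compound; NADPH regeneration started a 60 min RT reaction. Luciferin detected by luminescence, normalized to 57 uM ketoconazole as full inhibition.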
# [11] = qHTS Assay for Lipid Storage Modulators (AID 1519; calls by dose curve; further: potency means the concentration at half of the fitted maximal effect); conditions: Drosophila S3 cells, BODIPY lipid droplet/cell ratio, laser cytometry, cells loaded with oleic acid; for activity change, negative = inhibition: at 57.5 µM (top of the series)
# Method in brief: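 Cells seeded at 5,000 per well were treated with compounds over a concentration series and loaded with oleic acid (400 uM, as added). Lipid droplet fluorescence (488 nm excitation, 500-530 nm channel) was read by laser-scanning cytometry and normalized to 20 uM Triacsin C.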
# [12] = target: Dual specificity protein kinase CLK4 (Homo sapiens) (UniProt Q9HAZ1); assay: qHTS Assay for Inhibitors of CDC-like Kinase 4 (Kinase-Glo Assay) (AID 1770); conditions: recombinant Clk4, Kinase-Glo ATP depletion luminescence; series mostly up to 66.7 µM; further: on the % scale 0 is the no-effect control and ±100 the full control effect; nearly all actives have a fitted effect of over 65% in size
# Dual specificity protein kinase CLK4 (Homo sapiens), sequence (Q9HAZ1 whole entry, looked up): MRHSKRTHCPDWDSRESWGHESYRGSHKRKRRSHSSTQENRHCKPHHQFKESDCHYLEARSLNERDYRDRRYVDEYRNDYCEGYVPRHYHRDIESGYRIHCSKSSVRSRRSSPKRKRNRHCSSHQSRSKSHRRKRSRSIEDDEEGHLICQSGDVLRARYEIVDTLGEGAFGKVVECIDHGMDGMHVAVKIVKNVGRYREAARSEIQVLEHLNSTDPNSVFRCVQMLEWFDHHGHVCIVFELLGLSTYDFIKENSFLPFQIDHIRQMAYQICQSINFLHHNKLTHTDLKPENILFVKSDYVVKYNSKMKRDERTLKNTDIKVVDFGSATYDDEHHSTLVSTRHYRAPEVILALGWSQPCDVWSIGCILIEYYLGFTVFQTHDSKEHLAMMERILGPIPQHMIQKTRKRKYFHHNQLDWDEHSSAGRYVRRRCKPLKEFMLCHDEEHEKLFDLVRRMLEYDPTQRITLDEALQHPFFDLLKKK
# Method in brief: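 25 nM Clk4 with 100 uM RS repeat peptide and 1 uM ATP (final) in Tris pH7.5, 10 mM MgCl2, 4.5 h at room temperature. Remaining ATP measured by Kinase-Glo luciferase luminescence.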
# [13] = target: Dual specificity protein kinase CLK4 (Homo sapiens) (UniProt Q9HAZ1); assay: qHTS Assay for Inhibitors of CDC-like Kinase 4 (ADP-Glo Assay) (AID 1771); conditions: recombinant CLK4, ADP-Glo luminescence; series mostly up to 80 µM; further: on the % scale 0 is the no-effect control and ±100 the full control effect; nearly all actives have a fitted effect of over 70% in size
# Method in brief: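 25 nM Clk4 with 100 uM RS repeat peptide and 1 uM ATP (final) in buffer with 2 mM MgCl2, 0.5 mM EGTA, 2.5 mM DTT, 0.01% Triton X-100; 1 h at room temperature; ADP-Glo luminescence for ADP formed.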
# [14] = target: Dual specificity protein kinase CLK4 (Homo sapiens) (UniProt Q9HAZ1); assay: qHTS Assay for Inhibitors of CDC-like Kinase 4 (ADP-FP Assay) (AID 1795); conditions: Transcreener ADP fluorescence polarization; series mostly up to 50 µM;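 further: recombinant human CLK4 phosphorylating RS repeat peptide at 1 µM ATP; on the % scale 0 is the no-effect control and ±100 the full control effect; nearly all actives have a fitted effect of over 60% in size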
# Method in brief: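 Recombinant Clk4 (6.25 nM) phosphorylated 100 uM RS repeat peptide with 1 uM ATP in 25 mM Tris pH 7.5, 10 mM MgCl2, 0.5 mM EGTA, 2.5 mM DTT, 0.01% Triton X-100 for 1 h. ADP was detected by Transcreener ADP2 competitive fluorescence polarization after 30 min at room temperature.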
# [15] = target: Ubiquitin carboxyl-terminal hydrolase 1 (Homo sapiens) (UniProt O94782); assay: Inhibitors of USP1/UAF1: Pilot qHTS (AID 504865); conditions: purified USP1/UAF1, Ub-rhodamine cleavage fluorescence; series mostly up to 54.9 µM;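 further: rhodamine fluorescence freed from ubiquitin-rhodamine substrate followed over time; top concentration of the series differs between compounds; on the % scale 0 is the no-effect control and ±100 the full control effect; nearly all actives have a fitted effect of over 35% in size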
# Ubiquitin carboxyl-terminal hydrolase 1 (Homo sapiens), sequence (O94782 whole entry, looked up): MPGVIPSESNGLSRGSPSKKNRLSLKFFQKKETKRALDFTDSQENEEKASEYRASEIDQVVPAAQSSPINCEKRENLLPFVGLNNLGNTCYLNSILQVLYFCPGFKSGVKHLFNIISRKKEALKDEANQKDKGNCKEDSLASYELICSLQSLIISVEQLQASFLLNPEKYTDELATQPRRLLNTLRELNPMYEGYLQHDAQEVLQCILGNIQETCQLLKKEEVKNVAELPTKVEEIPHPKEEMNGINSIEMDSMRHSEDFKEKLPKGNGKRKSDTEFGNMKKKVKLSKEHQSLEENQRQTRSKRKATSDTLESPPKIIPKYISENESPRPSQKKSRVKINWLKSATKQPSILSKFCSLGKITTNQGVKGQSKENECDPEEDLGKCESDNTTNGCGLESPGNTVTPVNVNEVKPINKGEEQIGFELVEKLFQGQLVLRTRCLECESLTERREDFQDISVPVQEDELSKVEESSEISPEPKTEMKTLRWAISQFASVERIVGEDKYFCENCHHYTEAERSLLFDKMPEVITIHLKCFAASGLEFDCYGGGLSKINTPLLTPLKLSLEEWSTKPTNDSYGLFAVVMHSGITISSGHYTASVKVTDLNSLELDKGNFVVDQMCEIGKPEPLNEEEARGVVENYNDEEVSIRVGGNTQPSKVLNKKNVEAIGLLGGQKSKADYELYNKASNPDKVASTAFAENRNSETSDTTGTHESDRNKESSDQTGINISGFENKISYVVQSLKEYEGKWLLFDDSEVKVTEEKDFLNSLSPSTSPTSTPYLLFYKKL
# Method in brief: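 USP1/UAF1 complex at 1 nM preincubated 15 min at room temperature with compound, then Ub-Rho substrate added at 150 nM final. Fluorescence (480/540 nm) read kinetically in 50 mM HEPES pH 7.8, 0.5 mM EDTA, 1 mM TCEP, 0.1 mg/ml BSA, 0.01% Tween-20.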
# [16] = target: Cytochrome P450 3A4 (Homo sapiens) (UniProt P08684); assay: qHTS Assay for Activators of Cytochrome P450 3A4 (AID 885); conditions: recombinant CYP3A4, Luciferin-PPXE luminescence, 60 min; series mostly up to 57.1 µM; further: nearly all actives have a fitted effect of over 65% in size
# Method in brief: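 Steps: enzyme/substrate mix dispensed; compound added, 10 min RT; NADPH regeneration solution added, 60 min RT; luciferin detection buffer stops reaction; 20 min later luminescence measured.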
# [17] = target: Rap guanine nucleotide exchange factor 3 (Homo sapiens) (UniProt O95398); assay: Confirmatory qHTS for agonist of cAMP-regulated guanine nucleotide exchange factor 3 (EPAC1) (AID 1645881); conditions: EPAC1 Rap1B BODIPY-GDP exchange fluorescence; series mostly up to 154 µM;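 further: EPAC1 catalysed release of BODIPY-GDP from Rap1B seen as fluorescence loss; 100% = effect of cAMP agonist control; nearly all actives have a fitted effect of over 75% in size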
# Rap guanine nucleotide exchange factor 3 (Homo sapiens), sequence (O95398 whole entry, looked up): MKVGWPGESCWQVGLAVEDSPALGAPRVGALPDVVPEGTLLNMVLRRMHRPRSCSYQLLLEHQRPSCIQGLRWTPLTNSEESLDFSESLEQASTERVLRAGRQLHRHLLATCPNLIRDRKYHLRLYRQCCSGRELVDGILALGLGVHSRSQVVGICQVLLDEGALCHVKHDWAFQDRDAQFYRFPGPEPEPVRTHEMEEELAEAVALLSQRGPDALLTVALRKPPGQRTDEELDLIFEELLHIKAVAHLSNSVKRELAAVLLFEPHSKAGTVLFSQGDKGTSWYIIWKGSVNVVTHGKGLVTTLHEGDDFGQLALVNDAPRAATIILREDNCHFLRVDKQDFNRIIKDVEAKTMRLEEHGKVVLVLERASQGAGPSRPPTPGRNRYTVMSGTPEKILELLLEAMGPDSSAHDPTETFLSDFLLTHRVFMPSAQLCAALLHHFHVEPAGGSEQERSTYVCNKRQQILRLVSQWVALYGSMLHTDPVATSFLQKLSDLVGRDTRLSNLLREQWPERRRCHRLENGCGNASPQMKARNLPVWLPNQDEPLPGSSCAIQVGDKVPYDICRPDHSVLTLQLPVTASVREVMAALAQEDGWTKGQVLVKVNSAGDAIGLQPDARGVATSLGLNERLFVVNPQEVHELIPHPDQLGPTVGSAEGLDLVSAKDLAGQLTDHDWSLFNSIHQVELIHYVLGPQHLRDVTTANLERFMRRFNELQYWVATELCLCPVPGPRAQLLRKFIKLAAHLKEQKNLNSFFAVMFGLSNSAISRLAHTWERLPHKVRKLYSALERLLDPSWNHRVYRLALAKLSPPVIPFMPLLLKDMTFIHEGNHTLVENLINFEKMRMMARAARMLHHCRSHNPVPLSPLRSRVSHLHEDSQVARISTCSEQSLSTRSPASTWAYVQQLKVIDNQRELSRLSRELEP
# [18] = target: Rap guanine nucleotide exchange factor 4 (Homo sapiens) (UniProt Q8WZA2); assay: Confirmatory qHTS for agonist of cAMP-regulated guanine nucleotide exchange factor 4 (EPAC2) (AID 1645884); conditions: EPAC2 GEF activity, Rap1B-BODIPY-GDP fluorescence; series mostly up to 154 µM;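 further: nucleotide exchange releases bodipy-GDP from Rap1 and this lowers its fluorescence; on the % scale 0 is the no-effect control and ±100 the full control effect; nearly all actives have a fitted effect of over 65% in size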
# Rap guanine nucleotide exchange factor 4 (Homo sapiens), sequence (Q8WZA2 whole entry, looked up): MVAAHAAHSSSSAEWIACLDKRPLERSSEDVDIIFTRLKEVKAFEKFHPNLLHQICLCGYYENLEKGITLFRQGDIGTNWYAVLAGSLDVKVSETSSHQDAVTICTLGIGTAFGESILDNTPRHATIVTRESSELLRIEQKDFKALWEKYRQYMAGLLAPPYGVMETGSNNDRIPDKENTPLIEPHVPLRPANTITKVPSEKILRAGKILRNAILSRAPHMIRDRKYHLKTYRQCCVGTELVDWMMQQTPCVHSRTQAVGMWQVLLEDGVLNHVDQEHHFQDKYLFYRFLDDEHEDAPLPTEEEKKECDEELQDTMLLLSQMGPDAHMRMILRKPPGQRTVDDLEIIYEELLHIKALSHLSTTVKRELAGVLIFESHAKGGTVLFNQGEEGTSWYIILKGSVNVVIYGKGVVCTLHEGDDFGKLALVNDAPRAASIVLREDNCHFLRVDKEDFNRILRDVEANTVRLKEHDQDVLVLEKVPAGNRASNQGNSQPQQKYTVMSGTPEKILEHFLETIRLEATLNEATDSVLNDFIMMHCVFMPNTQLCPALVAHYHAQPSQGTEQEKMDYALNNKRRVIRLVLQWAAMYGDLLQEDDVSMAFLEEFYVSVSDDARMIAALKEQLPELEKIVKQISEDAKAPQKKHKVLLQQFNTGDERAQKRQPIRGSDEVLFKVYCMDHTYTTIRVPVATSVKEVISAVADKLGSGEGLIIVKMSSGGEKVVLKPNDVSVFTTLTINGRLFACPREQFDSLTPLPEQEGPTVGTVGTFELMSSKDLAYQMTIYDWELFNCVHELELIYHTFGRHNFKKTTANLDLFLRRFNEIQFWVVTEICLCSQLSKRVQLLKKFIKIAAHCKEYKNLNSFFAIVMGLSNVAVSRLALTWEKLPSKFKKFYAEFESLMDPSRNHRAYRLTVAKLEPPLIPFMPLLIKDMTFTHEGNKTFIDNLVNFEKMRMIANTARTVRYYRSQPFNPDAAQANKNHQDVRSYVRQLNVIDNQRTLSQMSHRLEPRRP
# [19] = Confirmation and Secondary Assay for Modulators of Hemoglobin Beta Chain Splicing at IVS2 705 locus (AID 930); conditions: HeLa EGFP-705 splicing reporter, GFP fluorescence, 48 h; series mostly up to 38.3 µM;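 further: HeLa cells stably expressing the EGFP-705 splicing reporter; GFP fluorescence per well restored by corrected splicing of the IVS2-705 intron in EGFP; % of control where 0% means no effect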
# Method in brief: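 HeLa cells stably carrying EGFP interrupted by mutant beta-globin intron 2 (IVS2-705) treated 2 days at 37C with compound; 500 nM antisense PNA as control. Correct splicing read as total peak GFP intensity per well by laser-scanning cytometry.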
# [20] = target: Rap guanine nucleotide exchange factor 4 (Homo sapiens) (UniProt Q8WZA2); assay: Confirmatory qHTS for antagonist of cAMP-regulated guanine nucleotide exchange factor 4 (EPAC2) (AID 1645885); conditions: EPAC2 Rap1B-BODIPY-GDP exchange fluorescence, biochemical; series mostly up to 114 µM; further: potency means the concentration at half of the fitted maximal effect; nearly all actives have a fitted effect of over 25% in size
# [21] = measured here: cell count channel max response
# [22] = measured here: lipid channel max response
smiles,measurement,setting,value
CN1CCN(c2ncc3nc(-c4ccc(F)cc4)c(=O)n(C4CC4)c3n2)CC1,Potency,[1],> 11.4 µM (inactive)
same,"activity change, negative = inhibition",[2],9.67% (inactive)
same,Potency,[3],12.6 µM (active)
same,"activity change, negative = inhibition",[4],24.4% (inactive)
same,"activity, negative = inhibition",[5],18.6% (inactive)
same,Potency,[6],> 9.22 µM (inactive)
same,Potency,[7],> 46 µM (inactive)
same,Potency,[8],inactive
same,Potency,[9],inactive
same,Potency,[10],inactive
same,"activity change, negative = inhibition",[11],-0.731% (inactive)
same,max response,[11]; [21],7.24%
same,max response,[11]; [22],4.22%
same,Potency,[12],inactive
same,Potency,[13],inactive
same,Potency,[14],inactive
same,Potency,[15],inactive
COc1ccc(/C=C/C(=O)O)cc1OC,"activity change, negative = inhibition",[11],14.6% (inactive)
same,max response,[11]; [21],4.45%
same,max response,[11]; [22],26.5%
Nc1ncnc2c1nc(Br)n2C1O[C@H]2COP(=O)(O)O[C@@H]2C1O (stereo partly specified),"activity change, negative = inhibition",[11],0.429% (inactive)
same,max response,[11]; [21],27.3%
same,max response,[11]; [22],29.9%
Nc1c2ccccc2nc2ccccc12 (tested in a mixture with another compound),Potency,[16],inactive
same,"activity change, negative = inhibition",[11],-15.1% (inactive)
same,max response,[11]; [21],-8%
same,max response,[11]; [22],-17.5%
same,Potency,[15],inactive
same,Potency,[17],inactive
same,Potency,[18],inactive
CC(=O)OC1c2c(ccc3ccc(=O)oc23)OC(C)(C)C1OC(=O)CC(C)C (stereo unspecified),Potency,[10],20 µM (active)
same,Potency,[16],inactive
same,outcome,[19],inactive
same,Potency,[11],25.1 µM (active)
same,max response,[11]; [21],-23.2%
same,max response,[11]; [22],-91.6%
same,Potency,[17],inactive
same,Potency,[18],inactive
same,Potency,[20],44.1 µM (active)
CN1CCc2c(cc(O)c(O)c2Cl)C(c2cccc(Cl)c2)C1 (stereo unspecified),"activity change, negative = inhibition",[11],-5.99% (inactive)
same,max response,[11]; [21],26.1%
same,max response,[11]; [22],9.27%
C[n+]1cccc(C(=O)[O-])c1,Potency,[10],inactive
same,outcome,[19],inactive
same,"activity change, negative = inhibition",[11],6.06% (inactive)
same,max response,[11]; [21],-1.12%
same,max response,[11]; [22],2.73%
same,Potency,[15],inactive
CN1CCN(c2ncc3nc(-c4ccccc4)c(=O)n(C)c3n2)CC1,Potency,[1],> 11.4 µM (inactive)
same,"activity change, negative = inhibition",[2],19.6% (inactive)
same,Potency,[3],15.8 µM (active)
same,"activity change, negative = inhibition",[4],23.4% (inactive)
same,"activity, negative = inhibition",[5],20% (inactive)
same,Potency,[6],> 9.22 µM (inactive)
same,Potency,[7],> 46 µM (inactive)
same,Potency,[8],inactive
same,Potency,[9],inactive
same,"activity change, negative = inhibition",[11],4.64% (inactive)
same,max response,[11]; [21],14.1%
same,max response,[11]; [22],18.5%
same,Potency,[12],inactive
same,Potency,[13],inactive
same,Potency,[14],inactive
same,Potency,[15],inactive
COc1cc(O)c(C(=O)/C=C/c2ccc(OC)c(O)c2)c(OC)c1,Potency,[10],6.31 µM (active)
same,Potency,[16],inactive
same,outcome,[19],inactive
same,"activity change, negative = inhibition",[11],-24.7% (inactive)
same,max response,[11]; [21],-3.92%
same,max response,[11]; [22],-25.6%
same,Potency,[17],inactive
C[C@@H](Oc1ccc(Oc2cnc3ccc(Cl)cc3n2)cc1)C(=O)O,"activity change, negative = inhibition",[11],-0.184% (inactive)
same,max response,[11]; [21],-7.54%
same,max response,[11]; [22],-6.55%
COC(=O)CC1C2(C)CC34OC5(C)O[C@@]6(C7/C(=C(/OC)C(C)C)C(=O)OC(c8ccoc8)[C@@]7(C)C(OC(=O)C(C)C)C(OC)[C@]6(O5)[C@@]13C)C(OC)[C@]4(OC)C2OC(C)=O (stereo partly specified),Potency,[10],2.51 µM (active)
same,Potency,[16],inactive
same,"activity change, negative = inhibition",[11],-17.5% (inactive)
same,max response,[11]; [21],1.3%
same,max response,[11]; [22],-14.4%
same,Potency,[17],inactive
same,Potency,[18],inactive
